Assay outcomes from PubChem.
mcGAS RapidFire = blocks mouse cGAS cGAMP production. Q8C6L5. recombinant mouse cGAS, cGAMP by RapidFire MS. inhibition, % at 12.5 µM. 130,000 tested, 0.18% active;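 active = inhibition of cGAS enzyme activity at or above 60%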;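 note: enzyme stimulated by 45 bp dsDNA with ATP and GTP substrates; cGAMP share of summed cGAMP plus half ATP and half GTP signals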
Target sequence (Q8C6L5 whole entry, looked up): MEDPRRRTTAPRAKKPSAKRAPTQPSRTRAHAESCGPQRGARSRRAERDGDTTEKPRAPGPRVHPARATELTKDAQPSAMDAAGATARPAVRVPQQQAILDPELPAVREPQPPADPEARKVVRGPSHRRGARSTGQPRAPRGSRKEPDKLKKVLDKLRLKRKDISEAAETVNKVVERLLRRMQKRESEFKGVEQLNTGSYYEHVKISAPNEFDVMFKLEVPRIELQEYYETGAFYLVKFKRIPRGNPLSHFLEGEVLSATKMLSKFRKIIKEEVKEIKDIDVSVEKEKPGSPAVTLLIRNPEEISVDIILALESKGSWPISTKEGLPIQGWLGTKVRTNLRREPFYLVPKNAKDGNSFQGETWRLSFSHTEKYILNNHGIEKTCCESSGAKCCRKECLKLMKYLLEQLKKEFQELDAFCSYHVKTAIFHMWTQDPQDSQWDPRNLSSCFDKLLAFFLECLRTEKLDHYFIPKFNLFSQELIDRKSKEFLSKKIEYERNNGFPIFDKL
* = called active by the depositor; ! = not active in a repeat. The sample as a whole holds a higher share of hits than the screen did.

Results for CCC(CC)NC(=O)CNC(=O)c1ccc(S(=O)(=O)N(CC)CC)cc1 ?
mcGAS RapidFire: -6

What do the screens show for `CCc1nnc(CN(C)c2nc(C)ncc2CC)o1`?
mcGAS RapidFire: -9

How did Cn1ncc(SCc2ccccc2)c(Br)c1=O do in these assays?
mcGAS RapidFire: -24

What do the screens show for `CN(CC(=O)O)C(N)=O`?
mcGAS RapidFire: 2

What do the screens show for `C#CCN1CCCCC1C(=O)NNc1nc(-c2cccnc2)nc(C)c1C` (configuration not stated)?
mcGAS RapidFire: -3

Results for O=c1c2ccccc2nc2n1CCS2 ?
mcGAS RapidFire: -12

What do the screens show for `N#Cc1ccccc1NC(=O)c1n[nH]c([N+](=O)[O-])c1Br`?
mcGAS RapidFire: 70*

How did O=C(CCC1CCCN(Cc2nc3c(s2)CCCC3)C1)NC1CC1 (configuration not stated) do in these assays?
mcGAS RapidFire: -10

Results for COc1cc(C)c2c(c1C=O)Oc1c(c(C)c(O)c3c1C(O)OC3=O)OC2=O (configuration not stated) ?
mcGAS RapidFire: 34

What do the screens show for `CCOC(=O)C1(Cc2cccc(Cl)c2)CCCN(Cc2cnc(N)nc2)C1` (configuration not stated)?
mcGAS RapidFire: 2

Results for COc1ccc2[nH]c(-c3nn4c(C(C)C)nnc4s3)cc2c1 ?
mcGAS RapidFire: -4

How did O=C(CCl)Nc1nc(-c2c[nH]c3ccccc23)cs1 do in these assays?
mcGAS RapidFire: 72*

Results for Cc1cc(O)cc(O)c1C(=O)O ?
mcGAS RapidFire: 46

How did O=[N+]([O-])c1cc(S(=O)(=O)N2CCCCCC2)ccc1NCCc1cn2ccccc2n1 do in these assays?
mcGAS RapidFire: 2

What do the screens show for `Cc1ccccc1CN1C(=O)C(C)Sc2ccccc21` (configuration not stated)?
mcGAS RapidFire: 24

What do the screens show for `COc1cc(C=C2SC(=S)NC2=O)cc(OC)c1`?
mcGAS RapidFire: -5

How did CC1(C)Cc2c(cnn2-c2ccc([N+](=O)[O-])cc2)-c2[nH]c3ccccc3c21 do in these assays?
mcGAS RapidFire: 76*

Results for CCCC1C(C#N)C(=N)SC(=N)C1C#N (configuration not stated) ?
mcGAS RapidFire: -1

What do the screens show for `O=c1c2cc3c(=O)n(-c4cccc(Cl)c4)ccc3nc2ccn1CCO`?
mcGAS RapidFire: -4

What do the screens show for `Clc1cc(Cl)c(N=Cc2ccncc2)cc1Cl`?
mcGAS RapidFire: -8

How did S=c1[nH]nc2c3ccccc3ncn12 do in these assays?
mcGAS RapidFire: 87*

What do the screens show for `O=C(CSC1=NS(=O)(=O)c2ccccc2N1)NC1CCCC1`?
mcGAS RapidFire: -4

Results for O=C(O)CN1C(=O)/C(=C2/C(=O)N(CC(=O)O)c3ccccc32)SC1=S ?
mcGAS RapidFire: 4

What do the screens show for `CCC(Nc1cccc(OC)c1)C(=O)N1CCC(C(=O)OC)CC1` (configuration not stated)?
mcGAS RapidFire: 5

Results for Oc1ccc2ccccc2c1SSc1c(O)ccc2ccccc12 ?
mcGAS RapidFire: 66*

Results for CS(=O)(=O)c1ncc2c(n1)c(=O)c(C#N)c1[nH]c3ccccc3c(=O)n12 ?
mcGAS RapidFire: 67*

Results for COC(=O)c1ccc(CSc2ncc(CO)n2CC(=O)NC2CC2)cc1 ?
mcGAS RapidFire: -7

How did Cc1nc(CCN)cc(N2CC3C[C@@H]4CC2C[C@H](C3)C4)n1 do in these assays?
mcGAS RapidFire: 9

Results for Cc1noc(C)c1C(=O)Nc1cccc(OCC2CCCO2)c1 (configuration not stated) ?
mcGAS RapidFire: -5

What do the screens show for `CC(=O)c1sc2nc(CN3CCN(C(=O)C4CCCO4)CC3)[nH]c(=O)c2c1C` (configuration not stated)?
mcGAS RapidFire: 0

How did CCN1CCN(S(=O)(=O)c2cccc(NC(=O)c3cnccn3)c2)CC1 do in these assays?
mcGAS RapidFire: 9

What do the screens show for `CCc1c(C)sc2ncnc(-c3ccc(C(=O)N(C)C)cc3)c12`?
mcGAS RapidFire: -35

What do the screens show for `CC(=O)Nc1ccc(Oc2ccc(C#N)c(C#N)c2)cc1`?
mcGAS RapidFire: -7

How did COC(=O)c1c(N2C(=O)C=CC2=O)sc2c1CCCC2 do in these assays?
mcGAS RapidFire: 91*

Results for N#Cc1c(-c2ccco2)[nH]c(=S)[nH]c1=O ?
mcGAS RapidFire: 13

What do the screens show for `CCn1cc(C(=O)O)c(=O)c2cc3c(cc21)OCO3`?
mcGAS RapidFire: -9

How did O=C(CN1CCCC1c1ccsc1)NCc1ccco1 (configuration not stated) do in these assays?
mcGAS RapidFire: 3

Results for CN(C(=O)c1cccc(C(=O)NC2(C#N)CCCC2)c1)c1ccccc1 ?
mcGAS RapidFire: -9

Results for O=C(c1c[nH]c(=O)c(Cl)c1)N1CCOC(COc2cccc(C(F)(F)F)c2)C1 (configuration not stated) ?
mcGAS RapidFire: -6

Results for O=S(=O)(c1ccc(Br)cc1Br)N1CCCCC1 ?
mcGAS RapidFire: -4

Results for Cc1oc2ncn(C)c(=O)c2c1C(=O)Nc1cccc(COCC2CC2)c1 ?
mcGAS RapidFire: 94*

Results for c1coc(C(CNCc2ccc(-c3nc4ccccc4s3)o2)N2CCCC2)c1 (configuration not stated) ?
mcGAS RapidFire: -2

Results for CC(C)(C)n1cccc(/C=N\NC(N)=S)c1=S ?
mcGAS RapidFire: 72*

How did COC(=O)C1CCCCN1C(=O)CCc1nnc(CCc2ccc(OC)cc2)o1 (configuration not stated) do in these assays?
mcGAS RapidFire: -12

Results for O=C(C[n+]1ccc(NC(=O)c2ccccc2)c2ccccc21)c1ccccc1 ?
mcGAS RapidFire: 64*

What do the screens show for `CC(C)CN1CCC[C@@H]1CNC(=O)COCC1CCCO1` (some centres not stated)?
mcGAS RapidFire: -15

How did CCCCC(C)n1[nH]c(=O)cc1N (configuration not stated) do in these assays?
mcGAS RapidFire: 63*

How did Cc1cc(Cl)ccc1N=Cc1nc(-c2ccccc2F)oc1O do in these assays?
mcGAS RapidFire: -3

Results for Clc1ccc(Oc2ccnc3cc(Cl)ccc23)cc1 ?
mcGAS RapidFire: -4

What do the screens show for `CCOC(=O)C1=C(C)NC(C)=C(C(=O)OC)C1c1cccc([N+](=O)[O-])c1` (configuration not stated)?
mcGAS RapidFire: -13

How did CNc1ncc(C(=O)N2CCCC(CCc3ccccc3C)C2)cn1 (configuration not stated) do in these assays?
mcGAS RapidFire: 4

How did CC(C)OC(=O)CC(NC(=O)CCn1cccn1)c1ccccc1 (configuration not stated) do in these assays?
mcGAS RapidFire: 18

Results for CCN(CC)CCNc1ccc(CO)c2sc3ccccc3c(=O)c12 ?
mcGAS RapidFire: 66*!

How did CN(Cc1ccc(Cl)s1)S(=O)(=O)c1ccc(Cl)s1 do in these assays?
mcGAS RapidFire: -10

What do the screens show for `Cc1ccc(C2([N+](=O)[O-])C(=O)c3ccccc3C2=O)cc1`?
mcGAS RapidFire: 90*

How did COc1cc(-c2ccccc2)sc1C(=O)NC1CC1 do in these assays?
mcGAS RapidFire: -9

What do the screens show for `COc1cccc(-c2cncc(NC(C)=O)n2)c1`?
mcGAS RapidFire: -8

How did CC(C#N)CNc1ncnc2ccc(Br)cc12 (configuration not stated) do in these assays?
mcGAS RapidFire: 0

How did Cc1ccc[n+](CC(=O)c2ccc(-c3ccccc3)cc2)c1C do in these assays?
mcGAS RapidFire: -7
